Data on 94 molecules can be found in PubChem BioAssay AID588397 (National Center for Advancing Translational Sciences (NCATS), 2011).

Hit rate of the full screen: of about 1,300 compounds, about 1,000 (77%) were called active. Inconclusive results (about 7%) are left out. The set was probably picked from earlier hits. Some of the results follow. Unmarked numbers belong to inactive results. Calls come from the whole dose curve; as a rule, active = well fitted inhibition curve with a large enough effect; inconclusive = small, poorly fitted or top-dose-only effect; inactive = no such curve, though single readings can be large or run the other way.
% is set by controls: 0 for no effect and ±100 for the full control effect; potency is the fitted concentration of half-maximal effect.

This assay can be described thus: qHTS of small molecules that selectively kill Giardia lamblia: Hit Validation.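 Note: viability measured as ATP content by luminescence so killing lowers signal; nearly all actives have a fitted effect of over 65% in size.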 The following applies: Giardia lamblia trophozoite viability, dose-response; series mostly up to 38.3 µM; activity change, negative = killing: at the top concentration. The procedure, abridged:
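Trophozoite viability was measured as ATP-dependent luminescence, read 15-30 min after reagent addition. Before that, parasites at 100 cells/well were exposed to compounds for 48 h, anaerobically, at 37 deg C.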
With `O=C(COC(=O)c1ccc(Br)o1)Nc1ncc([N+](=O)[O-])s1`, the Potency was 2310 nM (active). Consider `Cc1ccc2nc(NC(=O)C3CCCN(S(=O)(=O)c4cnc[nH]4)C3)sc2c1` (centres undefined), for which the “activity change, negative = killing” value is -7.55%. For the molecule `O=C(NCc1ccc(Cl)cc1)C1CCC(CNS(=O)(=O)c2ccccc2)CC1` (centres undefined), the “activity change, negative = killing” value was 7.82%. For the molecule `Nc1ccc(/C=C/c2nccc3ccccc23)cc1`, the Potency is 3260 nM (active). Take `Cn1c([N+](=O)[O-])cnc1N1CCN(c2nncs2)C1=O`: the Potency is 365 nM (active). Turning to `O=C(NC1CCCCC1)c1ccc([N+](=O)[O-])o1`, the Potency was 1630 nM (active).

Take `O=C(COc1cccnc1[N+](=O)[O-])Nc1c(Cl)cccc1Cl`: the Potency was 3260 nM (active). Take `CCOC(=O)/C=C/[C@H]1CCc2cccc(Cl)c2O1`: the “activity change, negative = killing” value was -22.7%.

Consider `Cc1ncc([N+](=O)[O-])n1CCOC(=O)Nc1ccc([N+](=O)[O-])cc1`, for which the Potency is 146 nM (active). As for `CSCCC(NS(=O)(=O)c1ccc2c(c1)OCCO2)C(=O)N(C)Cc1ccccc1F` (centres undefined), the “activity change, negative = killing” value is -17%. `O=C(CSc1nnc(NC(=O)c2ccccc2)s1)NCc1ccco1`: the Potency is 4600 nM (active). As to `Cc1ccc(C(=O)Nc2ncc([N+](=O)[O-])s2)cc1`, the Potency is 259 nM (active).

Turning to `Cc1cc(C)nc(N/N=C/c2ccc(Cl)cc2)n1`, the “activity change, negative = killing” value was -13.1%.

In the case of `O=[N+]([O-])c1ccc(/C=N/Nc2ccnc3cc(Cl)ccc23)o1`, the Potency is 2050 nM (active).

Turning to `CN(C)c1nc(=Nc2cccc(Cl)c2)ss1`, the Potency is 11600 nM (active). As to `O=C(Nc1nc2c(F)cccc2s1)c1ccc([N+](=O)[O-])o1`, the Potency was 1030 nM (active).

Take `Cc1ccnc(NC(=S)NC(=O)c2cccs2)c1`: the Potency was 6500 nM (active). For `CC1CC(C)C(=O)C(C(CC2CC(=O)NC(=O)C2)OC(=O)CC(=O)c2ccccc2)C1` (centres undefined), the Potency was 130 nM (active). In the case of `O=C(NC(=S)Nc1ccc(CN2CCOCC2)cc1)c1ccc([N+](=O)[O-])cc1Cl`, the Potency was 4100 nM (active). Consider `Cc1cnc([N+](=O)[O-])n1CCOC(=O)NC(=O)c1cccc(F)c1`, for which the Potency was 650 nM (active). Still for that read-out and setting: in the case of `CC1CCc2c(sc(NC(=O)CCCn3cnc([N+](=O)[O-])n3)c2C(N)=O)C1` (centres undefined) it was 4600 nM (active). In the case of `O=C(N/N=C/c1ccc([N+](=O)[O-])s1)c1ccccc1`, the Potency is 1630 nM (active). As for `O=[N+]([O-])c1nn(-c2ccc3c(c2)OCCO3)n(O)c1=Nc1ccc(Cl)cc1`, the Potency is 1300 nM (active). Take `O=C(CSc1ccsc1[N+](=O)[O-])NCc1ccccc1`: the Potency is 1160 nM (active). For the molecule `Cc1ccc(CNC(=O)CSc2ccsc2[N+](=O)[O-])cc1`, the Potency is 2590 nM (active). For the molecule `Cc1nc2c(o1)C(=O)c1ccccc1C2=Nc1ccccc1`, the Potency is 6500 nM (active).

As to `Cc1ccc(CCNC(=O)CN2C(=O)COc3ccc(S(=O)(=O)N4CCOCC4)cc32)cc1`, the “activity change, negative = killing” value was -1.26%. With `O=C(O)C1CCN(c2ccccc2[N+](=O)[O-])CC1`, the Potency is 5790 nM (active). For `O=[N+]([O-])c1ccc(-c2ccn[nH]2)o1`, the Potency is 51.6 nM (active). For `O=C(Nc1cc(S(=O)(=O)N2CCOCC2)ccc1N1CCOCC1)c1ccc([N+](=O)[O-])s1`, the Potency is 4100 nM (active).

Regarding `O=[N+]([O-])c1cc(S(=O)(=O)N2CCCC2)ccc1N/N=C/c1ccncc1`, the Potency is 2310 nM (active). Still for that read-out and setting: in the case of `O=[N+]([O-])c1cc(S(=O)(=O)N2CCOCC2)ccc1NS(=O)(=O)c1ccccc1` it was 1830 nM (active). Consider `CSc1cccc(NS(=O)(=O)c2cn(C)cn2)c1`, for which the “activity change, negative = killing” value is -20.1%. Take `COc1ccc2nc(NC(=O)c3ccc([N+](=O)[O-])o3)sc2c1`: the Potency is 918 nM (active).

For the molecule `Clc1ccc2c(N/N=C/c3cccc(Br)c3)ccnc2c1`, the Potency is 1450 nM (active). On to `CCCOc1ccc(CCC(=O)N/N=C/c2ccc([N+](=O)[O-])o2)cc1`, for which the Potency was 729 nM (active). For `N#Cc1nc(-c2ccc(OCc3ccccc3)cc2)oc1N1CCC(C(N)=O)CC1`, the “activity change, negative = killing” value was 1.62%.

Turning to `CC(=O)Nc1ccc(NC(=O)c2c([N+](=O)[O-])cnn2C)cc1`, the Potency was 1300 nM (active). In the case of `CC(CSc1nnnn1-c1ccccc1)Cn1c(N2CCCC2)nc2c1c(=O)[nH]c(=O)n2C` (centres undefined), the Potency was 183 nM (active).

As for `O=C(Nc1ccc2c(c1)nc1n2CCSC1)c1ccco1`, the Potency is 4600 nM (active).

Regarding `Cc1nc2c(N=Nc3ccccc3F)c(N)nn2c(N)c1C#N`, the Potency is 4600 nM (active). Regarding `COc1cccc(-c2cc3nc4c(c(NCC(C)(C)CN(C)C)n3n2)CCCC4)c1`, the Potency is 579 nM (active). Still for that read-out and setting: in the case of `O=[N+]([O-])c1ccc(/C=N/n2c(CO)nc3ccccc32)s1` it was 650 nM (active); in that of `O=C(O)C1CCN(c2ccc([N+](=O)[O-])cc2[N+](=O)[O-])CC1`, 1160 nM (active); in that of `O=C(c1cccc(F)c1)N1CCN(c2ccc([N+](=O)[O-])c3cccnc23)CC1`, 3260 nM (active). For `O=C(CCCn1cnc([N+](=O)[O-])n1)Nc1cccc(Cl)c1Cl`, the Potency was 3650 nM (active). Same read-out and setting: the value for `CCOc1cc(C=O)ccc1OCCn1c([N+](=O)[O-])cnc1C` was 650 nM (active).

Turning to `NC(=O)c1c(NC(=O)CCCn2cnc([N+](=O)[O-])n2)sc2c1CCCC2`, the Potency is 7290 nM (active).

With `Cc1ccc(C(=O)c2c3ccc(C(F)(F)F)cc3[n+]([O-])n2CCCN)cc1`, the Potency was 1030 nM (active). With `Cc1ccc(S(=O)(=O)Nc2ccc(C(OC(=O)c3ccccc3[N+](=O)[O-])(C(F)(F)F)C(F)(F)F)cc2)cc1`, the Potency is 3650 nM (active). As to `O=C(N/N=C/c1ccc([N+](=O)[O-])o1)c1cc(-c2ccc(-c3ccccc3)cc2)nc2ccccc12`, the Potency was 1030 nM (active). Consider `O=[N+]([O-])c1nn(-c2ccc3c(c2)OCCO3)n(O)c1=NC1CCCC1`, for which the Potency is 3650 nM (active).

On to `O=[N+]([O-])c1nn(-c2ccccc2)[n+]([O-])c1N1CCN(c2ccccc2F)CC1`, for which the Potency was 1160 nM (active).

Turning to `CC1CCN(c2c([N+](=O)[O-])nn(-c3ccc4c(c3)OCCO4)[n+]2[O-])CC1`, the Potency was 1030 nM (active). For the molecule `O=C(N/N=C/c1ccc([N+](=O)[O-])o1)c1ccc2c(c1)OCO2`, the Potency is 818 nM (active). Still for that read-out and setting: the value for `CN1C(=O)/C(=C/c2ccc(O)c([N+](=O)[O-])c2)N(C)C1=S` was 3260 nM (active); that for `O=C(CC12CC3CC(CC(C3)C1)C2)N/N=C/c1ccc([N+](=O)[O-])o1` was 918 nM (active). Turning to `Cc1cccc(C)c1OCC(=O)N(Cc1cccs1)C1CCS(=O)(=O)C1` (centres undefined), the “activity change, negative = killing” value is -6.92%. On to `Nc1nonc1OCCN1CCN(c2ccc([N+](=O)[O-])c3cccnc23)CC1`, for which the Potency was 1830 nM (active). With `C(=C\c1nccc2ccccc12)/c1ccc(N2CCOCC2)cc1`, the Potency is 2310 nM (active). For the molecule `COc1ccc(NS(=O)(=O)c2cc(NC(=O)c3ccc(=O)[nH]c3)ccc2C)cc1`, the “activity change, negative = killing” value was 7.37%.

Regarding `CCC(C)Nc1ccc(NC(C)CC)cc1` (centres undefined), the Potency was 183 nM (active). Take `Cc1ccc(C(=O)NC(=O)OCCn2c(C)cnc2[N+](=O)[O-])cc1`: the Potency is 183 nM (active). On to `O=C(Nc1nc2ccccc2s1)c1ccc([N+](=O)[O-])o1`, for which the Potency was 1030 nM (active). In the case of `Cc1ccc(C2=NCCn3c2c2ccc([N+](=O)[O-])cc2[n+]3[O-])cc1`, the Potency is 1300 nM (active). As for `Nc1ncnc2c1ncn2C1O[C@H](CO)[C@@H](O)[C@@H]1O` (some centres undefined), the Potency was 818 nM (active). Consider `COc1ccc(CCNC(=O)C23CCC(C)(C(=O)C2=O)C3(C)C)cc1OC` (centres undefined), for which the “activity change, negative = killing” value was -8.09%.

Turning to `CN(C)c1ccc(C2Nc3cccc4cccc(c34)N2)cc1`, the Potency is 3650 nM (active).

As to `COCCCn1[nH]c2c3c(ccc2c1=O)C(=O)c1ccccc1C3=O`, the Potency was 1030 nM (active). For the molecule `CCn1c(=O)n(CC)c2cc(N)ccc21`, the “activity change, negative = killing” value is 16.7%. `CCOC(=O)Cn1c(=NC(=O)c2ccc([N+](=O)[O-])s2)sc2ccccc21`: the Potency was 1830 nM (active). Same read-out and setting: the value for `CC(=O)O[C@@H]1[C@@H](O)CN[C@@H]1Cc1ccccc1` was 579 nM (active); that for `O=[N+]([O-])c1cc(S(=O)(=O)Nc2cccc(Cl)c2)ccc1N/N=C/c1ccc(N2CCOCC2)cc1` was 6500 nM (active). Turning to `O=C(Nc1ccc2nc(-c3ccco3)[nH]c2c1)c1cccs1`, the Potency is 5790 nM (active).

In the case of `O=[N+]([O-])c1cc(/C=N/Nc2nc(N3CCCCC3)nc(N3CCCCC3)n2)ccc1O`, the Potency is 6500 nM (active). On the same count and under the same terms, in the case of `O=C(COc1cccnc1[N+](=O)[O-])Nc1cc(Cl)ccc1Cl` it was 4600 nM (active). Take `Cc1cccc(-c2nnc(SCc3cc(=O)[nH]c4ccccc34)n2C)c1`: the “activity change, negative = killing” value was -23.8%. `CCNc1nc(NCC)nc(N/N=C/c2ccc([N+](=O)[O-])o2)n1`: the Potency is 2590 nM (active). As to `Cc1ccc(OCC(=O)N(Cc2cccc(Cl)c2)C2CCS(=O)(=O)C2)cc1C` (centres undefined), the “activity change, negative = killing” value was -0.809%. `CC(OC(=O)c1ccc(Cl)nc1)C(=O)NC1CCCC1` (centres undefined): the “activity change, negative = killing” value was -9.62%. Consider `NC(=O)CCn1c(C(=O)c2cccc([N+](=O)[O-])c2)c2ccccc2[n+]1[O-]`, for which the Potency was 4100 nM (active).

For `COc1cc(/C=C2\COC/C(=C\c3cc(OC)c(OC)c(OC)c3)C2=O)cc(OC)c1OC`, the Potency was 11600 nM (active). The same measure, in the same setting: the value for `Cc1ccc(NC(=O)C2CCN(S(=O)(=O)c3cc([N+](=O)[O-])ccc3Cl)CC2)nc1` was 4600 nM (active); that for `O=C(Nc1ncc([N+](=O)[O-])s1)c1cccc([N+](=O)[O-])c1` was 290 nM (active). For the molecule `O=c1c2ccccc2sc2ccc(C#CC3(O)CCCCC3)cc12`, the Potency is 650 nM (active).

Regarding `CN(C)c1ccc(N=Nc2ccccc2C(=O)O)cc1`, the Potency is 290 nM (active). In the case of `NC(=O)C1CCN(c2cc(Cl)ccc2[N+](=O)[O-])CC1`, the Potency was 8180 nM (active). On to `Cc1cc(C(=O)COc2cccnc2[N+](=O)[O-])c(C)n1Cc1cccs1`, for which the Potency is 1030 nM (active).

Regarding `Cc1nc(CS(=O)(=O)c2ccc(Cl)cc2)sc1C(=O)O`, the “activity change, negative = killing” value is 7.64%.

Consider `O=C(Nc1cccc2ncccc12)c1ccc([N+](=O)[O-])o1`, for which the Potency is 918 nM (active). Same read-out and setting: in the case of `O=C(Nc1cccc2ccccc12)c1ccc([N+](=O)[O-])o1` it was 1030 nM (active); in that of `NC(=O)c1oc2ccccc2c1NC(=O)c1ccc([N+](=O)[O-])o1`, 650 nM (active). Regarding `Clc1ccc2c(N/N=C/c3ccc(Br)cc3)ccnc2c1`, the Potency is 516 nM (active).

Consider `O=C(c1ccco1)N1CCN(Cc2cc(=O)c(OCc3ccc([N+](=O)[O-])cc3)co2)CC1`, for which the Potency is 183 nM (active).
